# Measured values taken from PubChem BioAssay (NCATS).
# Records with an inconclusive call do not appear. The source made the active and inactive calls. Calls follow the shape of the dose curve; as a rule, active = well fitted cell-killing curve with a large enough effect; inconclusive = small, poorly fitted or top-dose-only effect; inactive = no such curve, though single readings can be large or run the other way.
# Test: qHTS of pediatric cancer cell lines to identify multiple opportunities for drug repurposing: Confirmatory screen for U-2 OS cells (AID 1347122); also: nearly all actives have a fitted effect of over 65% in size
# Conditions: U-2 OS osteosarcoma cell viability; series mostly up to 45.9 µM; activity change, negative = cytotoxicity: at the top concentration
# Description: Drug repurposing or repositioning has been offered as a strategy for drug development in oncology programs. This approach has special potential for childhood cancers and other rare or orphan diseases, where the expected return on new drug development has been a disincentive to pharmaceuticals.
# In this project we exploit the poly-pharmacology of drugs to discover new indications via phenotypic screening of a panel of 19 well-characterized cell lines derived from solid tumors seen in children and adolescents. The goal is to identify approved drugs with previously unrecognized anticancer properties that has the potential to reveal new mechanisms and biological processes involved in carcinogenesis or drug resistance. We employed a titration-based paradigm (quantitative high-throughput screening or qHTS), where all compounds were tested at multiple concentrations for their effect on cell viability. Concentration-response curves (CRCs) were derived directly from the primary screen, and both potency and efficacy values were used to identify compounds with robust bioactivity profiles. We screened the NIH Chemical Genomics Center (NCGC) Pharmaceutical Collection (NPC) and Mechanism Interrogation Plate (MIPE) small molecule collections of approved and investigational compounds against these cell lines; and measured metabolically active cells after 48 hours of compound treatment as a proxy for cell viability.
# Assay Submitter: Nathalia J. Martinez, National Center for Advancing Translational Sciences, National Institutes of Health, Rockville, MD, USA; email: natalia.martinez@nih.gov
# [1] Shen, M et al. Quantitative high-throughput phenotypic screening of pediatric cancer cell lines identifies multiple opportunities for drug repurposing. Oncotarget 2017 Dec 19;9(4):4758-4772. PMID 29435139.
# The cells were obtained from University of North Carolina (UNC), Pediatric Preclinical Testing Program (PPT), and Coriell Institute (CI).
# qHTS cell viability assay:
# Cells were assayed in growth media at a density of 500-1,000 cells/well. Five microliters of cells were dispensed into 1,536-well, white, solid-bottom, TC-treated plates (Greiner Bio One) using a multidrop dispenser and incubated at 37 degrees C, 5% CO2, under a humidified atmosphere for 5 hours. Twenty-three nanoliters of compounds and controls (neutral control DMSO or positive control bortezomib at final concentration of 2.3 µM) were subsequently transferred by Kalypsys pintool. For primary screens, the MIPE collection was tested at 11-point dilutions (final concentrations range from 0.78 nM to 46 µM) and the NPC collection at 8-point dilutions (final concentrations range from 0.59 nM to 46 µM). Compounds tested in follow-up screens were assayed at 11-point dilutions. Cells were incubated for 48 hours, followed by addition of 3 µL of CellTiter-Glo (Promega). After a 15 min incubation at room temperature, samples were analyzed for luminescence intensity using a ViewLux High-throughput CCD imager equipped with clear filters.
# Potency is read from the fitted curve at half-maximal effect.
Structure (SMILES),Potency,"activity change, negative = cytotoxicity",outcome
CCCS(=O)(=O)Nc1ccc(F)c(C(=O)c2c[nH]c3ncc(-c4ccc(Cl)cc4)cc23)c1F,23.3 µM (active),,
CN1CCN(CCCN2c3ccccc3Sc3ccc(C(F)(F)F)cc32)CC1,23.3 µM (active),,
CS(=O)(=O)c1ccc(C(=O)Nc2ccc(Cl)c(-c3ccccn3)c2)c(Cl)c1,,3.08% (inactive),
Cc1oncc1C(=O)Nc1ccc(C(F)(F)F)cc1,,-16.9% (inactive),
Cc1c(CN2CCN(C(=O)C(C)C)CC2)sc2c(N3CCOCC3)nc(-c3cnc(N)nc3)nc12,0.737 µM (active),,
COc1ccc(-c2ccc3c(N4CCOC[C@H]4C)nc(N4CCOC[C@H]4C)nc3n2)cc1CO,0.329 µM (active),,
O=NN(CCCl)C(=O)NCCCl,,16.9% (inactive),
COc1ccc(-c2ccc3c(N4CCOCC4)nc(N4C[C@@H](C)O[C@@H](C)C4)nc3n2)cc1CO,1.65 µM (active),,
COc1cc(Nc2ncc3c(n2)-c2ccc(Cl)cc2C(c2c(F)cccc2OC)=NC3)ccc1C(=O)O,10.4 µM (active),,
CCOc1ccn(-c2ccc(F)cc2)c(=O)c1C(=O)Nc1ccc(Oc2ccnc(N)c2Cl)c(F)c1,,13.8% (inactive),
Cn1cnc2c(F)c(Nc3ccc(Br)cc3Cl)c(C(=O)NOCCO)cc21,16.5 µM (active),,
CO[C@@H]1[C@H](N(C)C(=O)c2ccccc2)C[C@H]2O[C@]1(C)n1c3ccccc3c3c4c(c5c6ccccc6n2c5c31)C(=O)NC4,,39.2% (inactive),
Nc1nc2[nH]cc(CCc3ccc(C(=O)N[C@@H](CCC(=O)O)C(=O)O)cc3)c2c(=O)[nH]1,,33.6% (inactive),
NC(=O)c1ccc(I)c([N+](=O)[O-])c1,,14.1% [at 97.2 µM] (inactive),
CC(C=CC1=C(C)CCCC1(C)C)=CC=CC(C)=CC(=O)O,,11.1% (inactive),
CCC(C)(C)C(=O)O[C@H]1C[C@@H](C)C=C2C=C[C@H](C)[C@H](CC[C@@H]3C[C@@H](O)CC(=O)O3)[C@H]21,10.4 µM (active),,
C[C@]1(c2nc3c(C(N)=O)cccc3[nH]2)CCCN1,,3.78% (inactive),
COc1ccc(-c2oc3cc(OC)ccc3c2C(=O)c2ccc(C#N)cc2)cc1,,-5.66% (inactive),
NC(N)=NC(=O)c1nc(Cl)c(N)nc1N,7.37 µM (active),,
CNCc1ccc(-c2[nH]c3cc(F)cc4c3c2CCNC4=O)cc1,,-0.124% (inactive),
O=C(NOC[C@H](O)CO)c1ccc(F)c(F)c1Nc1ccc(I)cc1F,1.31 µM (active),,
Nc1nc2c(ncn2COCCO)c(=O)[nH]1,,2.55% (inactive),
Cc1cn[nH]c1,,6.9% (inactive),
CCN(CC)CCCC(C)Nc1ccnc2cc(Cl)ccc12 (stereo not given),,,inactive
NCCCC(N)(C(=O)O)C(F)F (stereo not given),,-18.7% (inactive),
